# Screening data: PubChem BioAssay, National Center for Advancing Translational Sciences (NCATS)
# Hits are enriched below; roughly 14% of the tested compounds scored in any of these assays.
# HCMV inh = inhibitors of human cytomegalovirus | HFF cells, HCMV-luciferase reporter, 72 h; stronger effect = lower value | activity change, negative = inhibition, % at 57.5 µM | hit rate 4.5% among 410,000 | AID 1259415; in the data active = activity change below about -60%; inconclusive = no clear call, values can overlap the other calls; inactive = above about -39%
#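 Compounds were evaluated in HFFs infected with an HCMV luciferase reporter virus (MOI 1 PFU/cell). Luciferase in lysates collected 72 h post infection served as the replication measure.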
# Sm TGR block = S. mansoni TGR enzyme inhibition. purified TGR, DTNB reduction, TNB absorbance 405 nm. Potency, µM (highest dose often 114 µM), for the others: at the highest dose activity change, negative = inhibition, hits mostly inhibitors. hit rate 3% among 360,000. AID 485364; note: potency is the fitted concentration of half-maximal effect; nearly all actives have a fitted effect of over 60% in size
#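 TGR 20 nM + NADPH 100 uM (dispensed conc.), cpd preinc 15 min RT; start with NADPH (500 uM addition) then DTNB (15 mM addition). Kinetic TNB absorbance, 405 nm filter. Four-parameter Hill fit across titration.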
# Pf growth 48h = inhibits P. falciparum growth in the first generation, 48 h | P. falciparum luciferase growth in erythrocytes, 48 h | Potency, µM (doses to about 28.7 µM), for the others: top-dose activity change, negative = inhibition, most hits filed as inhibitors | hit rate 5.9% among 310,000 | AID 504832; note: potency is the fitted concentration of half-maximal effect
#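 A one-generation exposure of luciferase-tagged malaria parasites in RPMI 1640/Albumax erythrocyte culture, 37 C and 5% CO2. Inhibition is inferred from decreased luminescence after adding detection reagent.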
# Pf growth 96h = inhibits malaria parasite growth, 96 h; Potency, µM (titrated, usually from 28.7 µM), for the others: top-dose activity change, negative = inhibition, usual class: inhibitors; AID 504834; P. falciparum luciferase reporter growth, 96 h; hit rate 6.9% among 320,000; note: potency is the fitted concentration of half-maximal effect
#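 96 h incubation, 37 C, 5% CO2, of luciferase-reporter P. falciparum-infected RBCs (2% hematocrit, 0.05% parasitemia final) with test compounds; endpoint luminescence.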
# Giardia FBPA inh = Giardia lamblia aldolase inhibition | purified Giardia FBPA | Potency, µM (series often up to 59.6 µM), for inactives: at the highest dose activity, negative = inhibition, actives largely listed as inhibitors | hit rate 0.71% among 290,000 | AID 2451; note: potency is the fitted concentration of half-maximal effect; nearly all actives have a fitted effect of over 55% in size
# Target sequence (A8B2U2 whole entry, looked up): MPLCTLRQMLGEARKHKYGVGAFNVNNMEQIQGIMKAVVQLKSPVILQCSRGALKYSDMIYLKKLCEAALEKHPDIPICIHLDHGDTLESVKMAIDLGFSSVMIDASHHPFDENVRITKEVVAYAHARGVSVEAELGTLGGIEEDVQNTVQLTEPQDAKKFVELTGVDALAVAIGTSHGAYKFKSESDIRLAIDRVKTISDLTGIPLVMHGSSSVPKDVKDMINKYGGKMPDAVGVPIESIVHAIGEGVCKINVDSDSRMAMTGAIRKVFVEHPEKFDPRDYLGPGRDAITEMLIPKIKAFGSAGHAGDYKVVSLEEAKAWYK
#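 40 nM FBPA preincubated 10 min at RT with compound (up to 57.5 uM final), then substrate plus GAPDH/TPI/NAD/arsenate coupling and diaphorase/resazurin added. Fluorescence read after 20 min at RT, 525/598 nm.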
# * = called active by the depositor; ? = inconclusive; · = no result shown. Unless noted, calls come from the whole dose curve; as a rule, active = well fitted curve in the direction sought with a large enough effect; inconclusive = small, poorly fitted or top-dose-only effect, or another doubt; inactive = no such curve, though single readings can be large; an effect the other way counts as inactive or inconclusive. % is set by controls: 0 for no effect and ±100 for the full control effect.
SMILES,HCMV inh,Sm TGR block,Pf growth 48h,Pf growth 96h,Giardia FBPA inh
CCOc1cc(NC(=O)C2CC2)c(OCC)cc1NC(=O)c1cccnc1,·,-10%,-5%,?,-24%
COCCSc1ccccc1C(=O)Nc1ccc(Cl)cn1,-69*,4%,24%,-13%,-10%
CCC1Oc2ccc(C)cc2N(CC(=O)N2CCOCC2)C1=O (centres undefined),6,9%,2%,?,19%
O=C(CSCc1ccccc1)N/N=C/c1cc2c(cc1Br)OCO2,-73*,-14%,3%,207%,6%
COc1cc(/C=C(\C#N)C(=O)NCc2ccccc2)ccc1OCc1ccc(C(=O)O)cc1,-35,-24%,13µM*,?,14%
CCCCCCc1cc2cc(C(=O)Nc3ccccc3)c(=O)oc2cc1O,-100*,-7%,?,?,-2%
COc1ccccc1OCCn1cc(/C=C(\C#N)C(=O)NCc2ccco2)c2ccccc21,25,5%,?,-19%,4%
COc1ccc(C(=O)NCc2ccc(C)cc2)cc1S(=O)(=O)N1CCCc2ccccc21,-72*,-1%,·,?,-5%
O=C(N/N=C/c1ccc2c(c1)OCO2)c1cc(-c2ccncc2)nc2ccccc12,?,-7%,?,?,1%
COc1ccc(S(=O)(=O)N2CCCC2CNC(=O)C(=O)NCc2ccccc2Cl)cc1 (centres undefined),-19,-4%,?,9.3µM*,·
NC(=S)N/N=C1\CC(n2nnn(-c3cccc(Cl)c3)c2=S)C2COC1O2 (centres undefined),-24,-26%,1%,-6%,-9%
N[C@H](Cc1c[nH]c2ccccc12)C(=O)O,·,·,4%,1.5µM*,·
COc1ccc(CC(=O)Nc2ccc(F)c(F)c2F)cc1S(=O)(=O)N1CCOCC1,53,1%,12µM*,?,·
COc1ccc(-c2[nH]c(-c3ccc(Cl)cc3)nc2SCC(=O)Nc2nccs2)cc1,-79*,-14%,?,-82%,0%
O=C1C=C(Nc2ccc(Cl)cc2)CC(c2ccc(Cl)cc2)C1 (centres undefined),?,-4%,9.3µM*,?,4%
Fc1ccccc1CNC(=S)Nc1cccc(C(F)(F)F)c1,-79*,-22%,?,77%,0%
COc1ccc2c(c1)CCc1c(C(=O)Nc3ccc(C#N)cc3)noc1-2,-4,1%,·,·,·
Cc1cc(NC(=O)CCC(=O)N(Cc2ccco2)C2(C(=O)NC3CCCCC3)CCCC(C)C2)no1 (centres undefined),-28,-15%,-28%,?,5%
CC(Sc1nn(-c2ccccc2)c(=S)s1)C(=O)NCC1CCCO1 (centres undefined),-22,-1%,9.3µM*,13µM*,·
COc1ccc(NC(=S)N2CCN(S(=O)(=O)c3ccc(OC)cc3)CC2)cc1,-13,-24%,?,0%,·
COc1ccc(N2C(C(C)=O)=NN(c3ccccc3)C2c2cccs2)cc1 (centres undefined),-5,5%,·,12µM*,-15%
C[C@@]12C(=O)Nc3cc(F)ccc3C(=O)N1[C@H]1c3cc(Br)ccc3OC[C@@H]1[C@@H]2c1ccccc1,-31,·,·,·,·
O=C(O)C(Cc1c[nH]c2ccccc12)N1C(=O)C2C3c4ccccc4C(c4ccccc43)[C@@H]2C1=O (some centres undefined),?,-2%,-9%,?,-1%
COc1ccc(N2CC(C)(C)C[C@@H]2/C=C/C(=O)OC(C)(C)C)cc1,-13,·,·,·,·
Cc1cc(S(=O)(=O)N2CCCCC2CCNC(=O)C(=O)NC2CC2)ccc1F (centres undefined),-39,-13%,-16%,?,·
SMILES,HCMV inh,Sm TGR block,Pf growth 48h,Pf growth 96h,Giardia FBPA inh
COC(=O)COc1ccc(S(=O)(=O)NCc2ccco2)cc1,-12,35µM*,-7%,3%,2%
Cc1ccc2cc(C(c3nnnn3Cc3ccccc3)N3CCc4ccccc43)c(=O)[nH]c2c1 (centres undefined),-7,4%,·,6.6µM*,-16%
Cn1c(=O)c2ncn(CC(=O)Nc3nc(-c4ccc(Cl)cc4)cs3)c2n(C)c1=O,-22,-2%,-27%,68%,4%
CCOc1ccc(CCNC(=O)CCn2cccc2)cc1OCC,3,-6%,?,1.7µM*,0%
COc1ccc(-c2cc3c(=O)n(CC(=O)Nc4cc(C)ccc4C)ccn3n2)cc1,28,0%,·,·,·
CC1(C)COC(c2cccc(C3=NC(C)(C)CO3)n2)=N1,?,-10%,12%,19%,-24%
COc1ccc(Nc2nc(N3CCN(S(C)(=O)=O)CC3)nc3ccccc23)c(OC)c1,13,9%,?,-16%,7%
COc1cc(OC)cc(N(C(=O)c2ccco2)C(C(=O)NC2CCCC2)c2ccc(N3CCOCC3)cc2)c1 (centres undefined),14,1%,?,-16%,-2%
C=CCOc1ccc(C2C(C#N)=C(N)N(Nc3ccccc3)C3=C2C(=O)CC(C)(C)C3)cc1OC (centres undefined),18,10%,8.3µM*,8.3µM*,-13%
COc1ccc(/C(O)=C2/C(=O)C(=O)N(Cc3ccco3)C2c2cccs2)cc1 (centres undefined),73,2%,25%,83%,?
COC(=O)c1ccccc1NC(=O)COC(=O)c1cccnc1,1,12%,14%,60%,7%
CCc1ccc(CN2CCC(Oc3ccc(C(=O)N4CCCCC4)cc3)CC2)cc1,?,0%,-29%,?,·
COc1cc(NS(=O)(=O)c2ccc(NC(=S)NC(=O)c3ccc(F)cc3)cc2)nc(OC)n1,15,32µM*,21%,-9%,-20%
O=S(=O)(Nc1nc2ccccc2nc1NCc1ccco1)c1ccc(Cl)cc1,30,0%,-3%,17%,12%
Cc1nc(N2CCOCC2)c2nc(-c3ccccc3)n(CCCN3CCCCC3C)c2n1 (centres undefined),·,·,·,·,6%
COc1ccc2c3n(nc2c1)CCN=C3c1ccc(Cl)cc1,2,-3%,16%,61%,·
COC(=O)c1ccccc1NC(=S)N(Cc1ccc2c(c1)OCO2)Cc1cc2ccc(OC)cc2[nH]c1=O,-63*,-15%,9.3µM*,34%,0%
CC1=Nc2ccccc2N=C(NC(=O)c2ccccc2)C1c1ccc(Cl)cc1 (centres undefined),-63*,-3%,?,-29%,-9%
Cc1nn2c(NCCN3CCOCC3)c3c(nc2c1-c1ccccc1)CCCC3,?,4%,?,13µM*,2%
Nc1c(S(=O)(=O)c2cc(Cl)ccc2Cl)c2nc3ccccc3nc2n1CCN1CCOCC1,-16,-7%,13µM*,·,-8%
CCc1nnc(NC(=O)CN2CCN(c3ccccc3OC)CC2)s1,-4,6%,-18%,-15%,-27%
CC(C)C(C(=O)NC1CCCC1)N(CC1CCCO1)C(=O)CNS(=O)(=O)c1ccccc1 (centres undefined),36,0%,-17%,4%,2%
COc1ccccc1S(=O)(=O)Cc1ccc(C(=O)N2CCN(c3ccccn3)CC2)o1,·,28µM*,?,?,2%
CCOc1ccccc1C1C(C#N)=C(N)Oc2cc(C)n(C)c(=O)c21 (centres undefined),21,40µM*,8%,13%,?
COc1ccc(C(=O)NC(=S)N2CCOCC2)cc1[N+](=O)[O-],-25,4%,-26%,2%,·
Cc1ccc(N(CC(=O)NC(C)(C)C)C(=O)CNC(=O)c2cccs2)c(C)c1,-36,·,8.3µM*,20%,3%
COc1ccc(CCNc2oc(COc3ccccc3Cl)nc2C#N)cc1OC,19,-18%,8.3µM*,3.7µM*,-8%
COc1cc2c3nnc(-c4ccc(F)cc4)c-3cn(Cc3ccc(F)cc3)c2cc1OC,-26,-2%,·,?,12%
